Experiments:
[1] = system: Botulinum neurotoxin type F light chain protease (Clostridium botulinum); assay: Clostridium botulinum type F light chain protease inhibitors, microsphere substrate cleavage, validation (AID 588459); conditions: multiplex microsphere protease substrate cleavage assay, flow cytometry; at 10 µM; stronger effect = higher value
[2] = molecular target: Botulinum neurotoxin type A (Clostridium botulinum) (UniProt P0DPI0); assay: BoNT/A light chain protease inhibitors, biochemical, multiplex microsphere flow cytometry, validation set (AID 588460); conditions: at 10 µM, stronger effect = higher value
Botulinum neurotoxin type A (Clostridium botulinum), sequence (P0DPI0 whole entry, looked up): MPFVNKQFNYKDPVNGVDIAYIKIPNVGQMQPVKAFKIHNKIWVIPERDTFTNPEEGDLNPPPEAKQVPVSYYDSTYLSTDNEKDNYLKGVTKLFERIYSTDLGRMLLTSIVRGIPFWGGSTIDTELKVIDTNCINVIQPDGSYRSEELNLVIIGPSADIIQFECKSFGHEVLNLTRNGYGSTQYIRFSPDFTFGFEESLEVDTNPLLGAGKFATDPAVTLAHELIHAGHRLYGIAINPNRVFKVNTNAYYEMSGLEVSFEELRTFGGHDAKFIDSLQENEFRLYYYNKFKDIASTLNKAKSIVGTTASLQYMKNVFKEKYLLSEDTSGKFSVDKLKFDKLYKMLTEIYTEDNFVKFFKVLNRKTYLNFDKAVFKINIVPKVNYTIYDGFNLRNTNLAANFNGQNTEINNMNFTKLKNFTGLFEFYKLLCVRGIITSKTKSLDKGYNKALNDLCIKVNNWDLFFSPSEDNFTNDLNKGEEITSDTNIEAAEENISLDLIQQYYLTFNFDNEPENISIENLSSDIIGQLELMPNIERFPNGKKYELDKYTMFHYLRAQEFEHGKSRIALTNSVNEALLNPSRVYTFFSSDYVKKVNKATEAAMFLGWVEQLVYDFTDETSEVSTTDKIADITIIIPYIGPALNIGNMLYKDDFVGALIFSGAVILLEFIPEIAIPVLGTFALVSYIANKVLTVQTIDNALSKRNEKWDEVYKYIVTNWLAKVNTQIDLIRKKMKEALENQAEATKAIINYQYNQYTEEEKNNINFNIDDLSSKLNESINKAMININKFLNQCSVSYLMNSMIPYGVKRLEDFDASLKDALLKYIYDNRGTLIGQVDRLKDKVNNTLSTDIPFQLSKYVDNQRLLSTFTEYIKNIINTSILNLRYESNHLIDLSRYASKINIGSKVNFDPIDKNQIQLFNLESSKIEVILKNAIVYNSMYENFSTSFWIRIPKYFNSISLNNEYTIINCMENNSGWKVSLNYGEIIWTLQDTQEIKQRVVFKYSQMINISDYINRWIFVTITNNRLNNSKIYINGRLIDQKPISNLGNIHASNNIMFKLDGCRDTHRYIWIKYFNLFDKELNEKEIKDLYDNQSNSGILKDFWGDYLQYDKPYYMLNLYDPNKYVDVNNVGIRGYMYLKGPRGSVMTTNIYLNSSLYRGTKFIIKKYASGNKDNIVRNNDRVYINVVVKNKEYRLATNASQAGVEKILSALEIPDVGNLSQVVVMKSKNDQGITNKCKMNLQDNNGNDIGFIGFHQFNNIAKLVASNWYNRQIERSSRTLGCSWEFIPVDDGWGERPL

[3] = molecular target: Lethal factor (Bacillus anthracis) (UniProt P15917); assay: Bacillus anthracis lethal factor inhibition, microsphere flow cytometry protease assay, validation at 10 µM (AID 588461); conditions: multiplex microsphere protease cleavage assay, stronger effect = higher value
Lethal factor (Bacillus anthracis), sequence (P15917 whole entry, looked up): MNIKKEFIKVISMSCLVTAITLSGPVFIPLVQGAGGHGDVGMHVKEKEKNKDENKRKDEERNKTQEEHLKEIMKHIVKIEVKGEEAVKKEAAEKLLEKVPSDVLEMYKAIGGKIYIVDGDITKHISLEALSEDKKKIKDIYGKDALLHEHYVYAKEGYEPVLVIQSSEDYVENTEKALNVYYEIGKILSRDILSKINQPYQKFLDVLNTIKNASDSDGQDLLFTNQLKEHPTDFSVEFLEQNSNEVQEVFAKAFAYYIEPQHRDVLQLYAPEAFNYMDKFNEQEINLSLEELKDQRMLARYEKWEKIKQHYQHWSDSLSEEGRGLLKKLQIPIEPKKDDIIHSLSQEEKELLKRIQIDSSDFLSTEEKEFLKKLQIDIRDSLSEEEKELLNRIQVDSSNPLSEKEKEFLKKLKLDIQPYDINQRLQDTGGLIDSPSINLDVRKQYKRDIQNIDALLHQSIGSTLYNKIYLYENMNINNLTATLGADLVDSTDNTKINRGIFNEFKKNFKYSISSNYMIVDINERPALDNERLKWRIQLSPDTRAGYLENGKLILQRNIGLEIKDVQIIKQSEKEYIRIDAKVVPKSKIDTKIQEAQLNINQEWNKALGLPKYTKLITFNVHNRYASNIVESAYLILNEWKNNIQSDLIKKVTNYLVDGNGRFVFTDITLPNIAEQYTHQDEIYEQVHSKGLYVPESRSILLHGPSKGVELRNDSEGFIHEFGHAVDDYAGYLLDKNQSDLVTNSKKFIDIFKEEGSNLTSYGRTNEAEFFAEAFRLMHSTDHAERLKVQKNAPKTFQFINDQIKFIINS

Measured: inhibition

COc1ccc(C2OC(=O)Cc3cc(OC)c(OC)cc32)cc1 (stereo not drawn)
inactive: [1] 3.2% | [2] 0.8% | [3] 2.9%

CCOC(=O)C1=C(C)NC(C)=C(C(=O)OC)C1c1cccc([N+](=O)[O-])c1 (stereo not drawn)
inactive: [1] -1.6% | [2] 0.4% | [3] -10%

O=C1CN(O)C=C2N=c3ccccc3=C2N1c1ccc([N+](=O)[O-])cc1
inactive: [1] -2.6% | [2] -2.1% | [3] -4.4%

CC(COc1ccccc1)NC(C)C(O)c1ccc(O)cc1 (stereo not drawn)
inactive: [1] -1.7% | [2] 0.2% | [3] 0.2%

COc1ccc2oc(=O)c(C(=O)Nc3ccccc3-c3ccccc3)cc2c1
inactive: [1] 3.1% | [2] 0.3% | [3] -1.6%

CNCCCN1c2ccccc2CCc2ccccc21
inactive: [1] -0.9% | [2] -0.6% | [3] 3.8%

CCOC(=O)c1cc2c(nc1N)CC(C)(CC)OC2 (stereo not drawn)
inactive: [1] 3.5% | [2] 1% | [3] -2.4%

O=C1C=CC(=O)C(C2=C3C(=O)N(CCc4ccccc4)CC(=O)N3CCC2)=C1
inactive: [1] 1.8% | [2] -0.3% | [3] -4.9%

CC(C)N(C(=O)Cc1ccccc1[N+](=O)[O-])C(C)C
inactive: [1] -0.6% | [2] -2% | [3] -1.5%

CN1CCN(CC/C=C2/c3ccccc3Sc3ccc(S(=O)(=O)N(C)C)cc32)CC1
inactive: [1] 3.2% | [2] 0.9% | [3] 0%

OC(CCN1CCCCC1)(c1ccccc1)c1ccccc1
inactive: [1] 0.9% | [2] 0.5% | [3] -0.2%

OC[C@H]1O[C@@H](n2cnc3c(NC4CCCC4)ncnc32)[C@H](O)[C@@H]1O
inactive: [1] -1.4% | [2] 0.2% | [3] -6.9%

COCCCN1C(=O)C(=O)/C(=C(/O)c2ccc3c(c2)CC(C)O3)C1c1cccnc1 (stereo not drawn)
inactive: [1] -3% | [2] -2.1% | [3] 3.5%

COc1cc(C(=O)N/C(=C\c2cn(C)c3ccccc23)C(=O)NCCCO)cc(OC)c1OC
inactive: [1] 2% | [2] -1.2% | [3] -2.5%

Nc1nnc(-c2cccc(Cl)c2Cl)c(N)n1
inactive: [1] 1.3% | [2] 0.8% | [3] -5.9%

O=C(NCCO)c1ccc(Cl)c(Cl)c1
inactive: [1] -0.2% | [2] -0.6% | [3] -2.2%

O=C(/C=C/c1ccccc1)NCC1(c2ccccc2)CCOCC1
inactive: [1] -1.5% | [2] 0.4% | [3] 3%

COCCNC(=O)CSc1ccc(Cl)cc1
inactive: [1] 1.8% | [2] 0.7% | [3] 1.4%

C[C@H](NC(=O)Nc1ccccc1F)C(=O)O
inactive: [1] -3.8% | [2] -0.3% | [3] -3.2%

C[C@]12CCC3C(CC=C4C[C@@H](O)CC[C@@]43C)C1CCC2[C@]1(C)CCC(=O)O1 (stereo partly drawn)
inactive: [1] 0.6% | [2] -0.3% | [3] -5.1%

COc1cc(C(=O)OCCCN(C)C)cc(OC)c1OC
inactive: [1] -0.2% | [2] -0.5% | [3] 1.8%

S=C(NCc1ccccc1)NCc1cccc(CNC(=S)NCc2ccccc2)c1
inactive: [1] -0.9% | [2] 0.7% | [3] -2.4%

C[C@]12CCC(=O)C[C@@H]1CC[C@@H]1[C@@H]2CC[C@]2(C)C=CC[C@@H]12
inactive: [1] 3.9% | [2] 0.7% | [3] -1.3%

CCCCN(CCCC)CCCOC(=O)c1ccc(N)cc1
inactive: [1] -1.6% | [2] 0.8% | [3] 1.4%

O=C(Nc1nc2ccccc2s1)c1ccc(F)cc1
inactive: [1] -5.1% | [2] -1.5% | [3] -5.8%

O=C(O)c1cc(-c2ccc3c(c2)OCO3)nc2ccc(Br)cc12
inactive: [1] -1% | [2] 3% | [3] -2.6%

C[C@]12C[C@H](O)[C@H]3[C@@H](CCC4=CC(=O)CC[C@@]43C)[C@@H]1CC[C@@H]2C(=O)CO
inactive: [1] 0.1% | [2] -0.6% | [3] -9.2%

COC(=O)c1[nH]c2ccccc2c1NC(=O)CN1CCN(C/C=C/c2ccccc2)CC1
inactive: [1] -2.6% | [2] -1.4% | [3] -4.7%

CCOC(=O)C1C(=O)OC2(CCOC(C)(C)C2)C1C(=O)OCC (stereo not drawn)
inactive: [1] -2.7% | [2] -0.2% | [3] -0.1%

Oc1ccc(COCc2ccccc2)c2cccnc12
inactive: [1] -2% | [2] -3.5% | [3] -3.1%

O=C(O)CCn1c(=S)n(CCC(=O)O)c2ccccc21
inactive: [1] 2.7% | [2] 0.3% | [3] 3.1%

O=CNC1CCCc2c1[nH]c1ccc(Cl)cc21 (stereo not drawn)
inactive: [1] -1.4% | [2] 0.2% | [3] 1.6%

N=c1c[n+](N2CCOCC2)[n-]o1
inactive: [1] -6.3% | [2] 0.1% | [3] 0.2%

COc1cc(CNc2nnnn2C)ccc1OCc1ccc(F)cc1Cl
inactive: [1] -4.9% | [2] -0.5% | [3] -1.3%

COc1ccc2c(c1OC)C(C1c3c(cc4c(c3OC)OCO4)CCN1C)OC2=O (stereo not drawn)
inactive: [1] 1.6% | [2] -0.7% | [3] 3.5%

Cc1ccc2c(c1)C1(C(=O)N2)N2CCCC2C(C(=O)c2ccc3ccccc3c2)C12C(=O)Nc1ccccc12 (stereo not drawn)
inactive: [1] 0% | [2] -1% | [3] -10%

COc1ccc(/C=N\NC(=O)CCc2c(C)n[nH]c2C)c(OC)c1OC
inactive: [1] -0.8% | [2] 0.3% | [3] 8.6%

CC(C)NCC(O)COc1ccc(CCOCC2CC2)cc1 (stereo not drawn)
inactive: [1] -0.9% | [2] -3.6% | [3] 1.3%

COc1cccc2c(=O)c3ccccc3oc12
inactive: [1] 12.6% | [2] 3.9% | [3] -4.2%

CN(C)CCCNc1ncnc2c1cnn2-c1ccccc1
inactive: [1] 0.3% | [2] -0.3% | [3] -4%

CCOC(=O)C1(Cc2cccc(Cl)c2)CCCN(C2CCN(C(C)=O)CC2)C1 (stereo not drawn)
inactive: [1] 9.1% | [2] 0.7% | [3] -5.1%

Cc1c(Cc2ccccc2)c(=O)oc2c(CN(C)C)c(O)c(Cl)cc12
inactive: [1] 0% | [2] -0.6% | [3] -7.6%

O=C(NC(=S)N1CCCCC1)c1cccnc1
inactive: [1] 1.2% | [2] 1% | [3] -4.6%

CC(=O)[C@@]1(O)CC[C@H]2[C@@H]3C[C@H](C)C4=CC(=O)C=C[C@]4(C)[C@@]3(F)[C@@H](O)C[C@@]21C
inactive: [1] -1.5% | [2] -1.1% | [3] 5.2%

Cc1cc(=O)oc2c(CN(C)Cc3ccccc3)c(O)ccc12
inactive: [1] -0.2% | [2] -0.7% | [3] -3.4%

COc1ccc(C(=O)/C=C/c2ccc(OC(=O)c3cc(OC)c(OC)c(OC)c3)cc2)cc1
inactive: [1] 2.9% | [2] 0.3% | [3] -5%

Reference: PubChem BioAssay
